# Compound activity (PubChem BioAssay)
# TSHR antag: antagonists of human thyroid stimulating hormone receptor; P16473; TSHR-expressing cells, TSH-stimulated cAMP HTRF, 2 h; active compounds read low; activity change, negative = inhibition, % at 11.5 µM; actives 0.2% (n = 330,000); AID 504810;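 active = activity change below a set negative limit, meaning inhibition stronger than a set level, cut at about -70% in these data; inconclusive = activity change between two set negative limits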
# Target sequence (P16473 whole entry, looked up): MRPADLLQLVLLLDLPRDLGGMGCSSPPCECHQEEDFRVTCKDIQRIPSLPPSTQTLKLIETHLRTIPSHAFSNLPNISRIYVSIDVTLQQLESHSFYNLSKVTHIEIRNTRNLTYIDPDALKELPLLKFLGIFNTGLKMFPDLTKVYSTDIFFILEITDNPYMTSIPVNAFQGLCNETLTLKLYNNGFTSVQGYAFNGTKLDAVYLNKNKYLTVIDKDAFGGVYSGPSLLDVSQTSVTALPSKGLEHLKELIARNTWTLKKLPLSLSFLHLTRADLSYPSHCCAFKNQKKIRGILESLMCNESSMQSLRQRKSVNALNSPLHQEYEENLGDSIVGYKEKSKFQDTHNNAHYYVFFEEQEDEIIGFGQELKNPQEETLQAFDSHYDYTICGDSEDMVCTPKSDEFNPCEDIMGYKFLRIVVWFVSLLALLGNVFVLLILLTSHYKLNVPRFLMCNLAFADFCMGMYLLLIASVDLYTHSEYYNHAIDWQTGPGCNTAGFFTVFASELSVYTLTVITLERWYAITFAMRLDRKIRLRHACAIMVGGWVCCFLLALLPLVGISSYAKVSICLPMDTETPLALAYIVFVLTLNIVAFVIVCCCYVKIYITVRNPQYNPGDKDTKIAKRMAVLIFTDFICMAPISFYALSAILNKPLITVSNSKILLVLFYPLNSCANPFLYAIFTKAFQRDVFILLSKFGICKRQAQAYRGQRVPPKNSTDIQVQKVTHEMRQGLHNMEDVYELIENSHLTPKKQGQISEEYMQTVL
#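 Inhibition of cAMP made by TSHR-expressing cells under TSH stimulation (4nM final, EC80; 2 h, 37 deg C) is quantified with a one-step lysis HTRF kit, anti-cAMP cryptate versus cAMP-d2.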
# RORg inh: ROR gamma (mouse) transcription inhibition. P51450. Drosophila S2 Gal4-RORgamma UAS-luciferase reporter, 20 h. Potency, µM (highest dose often 53.6 µM), inactives show top-dose activity change, negative = inhibition, most hits filed as inhibitors. actives 5.4% (n = 310,000). AID 2551; note: potency is the fitted concentration of half-maximal effect; nearly all actives have a fitted effect of over 60% in size
#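 Drosophila Schneider cells stably carrying a metallothionein-driven Gal4 DBD–ROR gamma fusion and a UAS-Photinus luciferase reporter were exposed to compound for 1 hr, then induced with copper sulfate (700 uM final) for 20 hr at ambient temperature before luminescence reading.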
# FBPA coupling cs: coupling enzyme interference in Giardia aldolase counter-screen. coupling enzyme system counterscreen, AmpLite Red fluorescence. activity change, negative = inhibition, % at 58.2 µM, hits read low. actives 0.67% (n = 290,000). AID 2472; in the data active = activity change below about -30%
#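 Fluorescence at 525 nm excitation and 598 nm emission measured inhibition of the coupled detection system without aldolase. Compounds (at 57.5 uM final) were preincubated 10 min at room temperature with coupling enzyme reagent before a 20 min substrate/AmpLite Red step.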
# ELG1 DNA repair: blocks ELG1-dependent DNA repair in HEK293T cells; HEK293T ELG1-luciferase reporter, luminescence, 16 h; DNA damage induced by 5-fluorouridine; Potency, µM (doses to about 46.1 µM), without a hit: top-dose activity change, negative = inhibition, actives largely listed as inhibitors; actives 2.3% (n = 330,000); AID 504467; note: potency is the fitted concentration of half-maximal effect; nearly all actives have a fitted effect of over 55% in size
#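 Overnight (16 hr) co-exposure of 2,000 cells/well to 5-fluorouridine and compound at 37 °C preceded detection. Luciferase was quantified via ONE-Glo luminescence; loss of signal denotes inhibition.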
# Gal4-VP16 FLuc: inhibits Gal4-VP16 luciferase reporter, ROR gamma counter-screen. Potency, µM (series often up to 53.6 µM), inactives show at the top dose activity, negative = inhibition, hits mostly inhibitors. Drosophila S2 Gal4-VP16 UAS-luciferase, luminescence, 20 h. actives 3.5% (n = 310,000). AID 2546;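 note: Gal4-VP16 expression switched on by copper sulfate through the metallothionein promoter; potency is the fitted concentration of half-maximal effect; nearly all actives have a fitted effect of over 50% in size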
# Starred values were filed as active, the others as inactive; ? = inconclusive; · = not tested or not shown; ! = not active in a repeat; [ ] = remark or other dose. Compounds with a hit are over-represented: about 8% of the library has one in this group of screens. Unless noted, calls come from the whole dose curve; as a rule, active = well fitted curve in the direction sought with a large enough effect; inconclusive = small, poorly fitted or top-dose-only effect, or another doubt; inactive = no such curve, though single readings can be large; an effect the other way counts as inactive or inconclusive. % is set by controls: 0 for no effect and ±100 for the full control effect.
SMILES,TSHR antag,RORg inh,FBPA coupling cs,ELG1 DNA repair,Gal4-VP16 FLuc
COc1ccc(C(=O)N2CCN(c3ccc(NC(=O)c4cccs4)cc3)CC2)cc1,6,35%,0,12µM*,-8%
CNC(=O)c1ccc(Nc2nnc(-c3ccc(C)c(S(=O)(=O)NCC4CCCO4)c3)c3ccccc23)cc1 (stereo not given),2,10%,0,?,8%
COc1ccc2[nH]cc(CCNc3cc(-c4ccccc4C(F)(F)F)ncn3)c2c1,·,3%,0,·,3%
CCC(=O)O[C@]1(C(=O)CCl)[C@@H](C)C[C@H]2[C@@H]3CCC4=CC(=O)C=C[C@]4(C)[C@@]3(F)[C@@H](O)C[C@@]21C,5,11µM*,-6,4%,?
CCCOc1cccc(-c2cc(C(=O)N/N=C/c3ccccn3)c3ccccc3n2)c1,-8,1µM*,·,12%,1.3µM*
Cc1ccc(-c2nc(Nc3cccc(C)c3)sc2CC(=O)O)cc1,8,11µM*,-15,?,-8%
CC1(C)CC(CC(=O)NNc2nc(-c3ccccc3)cs2)C(=O)O1 (stereo not given),-3,-1%,-1,-5%,-2%
Cc1c(C(=O)NNC(=O)c2cccnc2)cccc1[N+](=O)[O-],·,·,·,11%,·
Cc1ccccc1Nc1nc(-c2ccccc2)c(C(=O)Nc2cccnc2)s1,-20,?,-8,23µM*,-17%
O=C(CSc1ccc2ccccc2n1)N/N=C/c1ccccc1O,8,1.4µM*,2,16µM*,3.2µM*
CCn1cc(C(=O)O)c(=O)c2cnc(N3CCN(C(=S)Nc4ccccc4)CC3)nc21,16,4%,-8,-21%,-7%
O=C(/C=C/c1ccccc1)c1ccc(O)cc1O,·,2.8µM*,4,·,?
CCN(CC)c1ccc(-c2nn3c(-c4ccccc4OC)nnc3s2)cc1,-9,?,-1,?,14µM*
N#Cc1ccc(/C=C\c2nccc3c2[nH]c2ccccc23)cc1,-6,0.45µM*,0,?,2.2µM*
Cc1cc(CN2CCCC(N3CCc4ccccc4C3)C2)cc(C)c1O (stereo not given),3,-16%,0,1%,-15%
O=C(/C=C/c1ccco1)NC(=S)Nc1nc(-c2ccc(Cl)cc2)cs1,-5,14µM*,1,21%,?
COc1cc(/C=C/C(=O)C2C(=O)C=C(C)OC2=O)cc(OC)c1O (stereo not given),-2,-47%,-7,2.6µM*,-9%
COc1ccc(-c2nc(CS(=O)CC(=O)NC3CCCc4ccccc43)c(C)o2)cc1OC (stereo not given),-5,-21%,3,?,9%
CCOc1ccc(-c2nnc3ccc(SCC(=O)Nc4nc5ccccc5s4)nn23)cc1,0,?,-4,7.3µM*,-3%
COc1ccc(CCNc2ncnc3c2c(C)c(C)n3CCCN(C)C)cc1OC,-9,-9%,0,8%,-2%
C/C=C/C(=O)N(CC)c1ccccc1C,5,14%,-2,14%,5%
COc1ccc(OC)c(NC(=O)CCCSc2ccccc2)c1,-29,-1%,-1,-1%,1%
CCc1c(C)nc(N2CCN(c3ccccc3F)CC2)[nH]c1=O,2,1%,0,5%,-1%
CCN1C(=S)N[C@@H](c2cccs2)C(C(=O)OC)=C1C,-3,4µM*,-1,2%,20µM*
COc1ccc(OCCCC(=O)Nc2nc(-c3ccccn3)cs2)cc1,10,10µM*,-3,?,-28%
SMILES,TSHR antag,RORg inh,FBPA coupling cs,ELG1 DNA repair,Gal4-VP16 FLuc
CC(C)N=c1scc(-c2cccs2)n1/N=C/c1ccc(O)c(O)c1O,-39,?,-17,?,?
COc1ccc(N(CC(=O)Nc2cc(Cl)ccc2C)S(=O)(=O)c2c(C)n[nH]c2C)cc1,-15,2%,·,-17%,2%
COc1cccc(Nc2nc(CN3CCOCC3)nc3sc4c(c23)CCCC4)c1,9,10µM*,0,10µM*,?
CCCCNC(=O)c1cn(-c2ccc(OCC)cc2)c(=O)c2cc(OC)c(OC)cc12,-10,6%,4,23µM*,-17%
Cc1ccc(COc2ccsc2-c2n[nH]c(=S)n2C)cc1,-3,2.8µM*,5,2%,7.1µM*
COc1cccc(NC(=O)CN(C)C(=O)/C=C/c2ccc3ccccc3n2)c1,8,·,·,-6%,·
Cc1ccc(C(=O)N/N=C/c2nc3ccccc3n2C)cc1,5,11µM*,4,?,-11%
S=c1[nH]nc(-c2ccccn2)n1/N=C/c1ccccc1,4,?,6,-1%,-3%
CCOC(=O)c1cnc(-n2nc(C)cc2C)nc1Nc1ccc2c(c1)OCO2,22,-29%[10 µM],5,?,-2%
Cc1cccc(NC(=O)N(Cc2cc3cc(C)ccc3[nH]c2=O)CC2COCCO2)c1 (stereo not given),35,?,1,12µM*,?
CCCCNC(=O)NS(=O)(=O)c1ccc(N)cc1,·,-8%,1,·,0%
O=S(=O)(Nc1cc(Cl)ccc1-n1cncn1)c1cc(Br)ccc1Br,?,·,·,23µM*,·
CCCCc1nc2cc(C(=O)NCc3nccn3CC)ccc2o1,12,-27%,0,0%,?
COC(=O)CSc1nc(COc2ccccc2)nc2ccccc12,-4,10%,0,9%,16%
CCOc1cc(/C=C2\CN(C)C/C(=C\c3ccc(O)c(OCC)c3)C2=O)ccc1O,-19,?,0,23µM*,?
Cc1cc(C)c2sc(NC(=O)c3ccc(N4C(=O)CCC4=O)cc3)nc2c1,-16,0.11µM*,1,-8%,?
CCn1c(-c2csc(-c3ccc(Cl)cc3)n2)n[nH]c1=S,8,1.3µM*,2,10%,?
CCN1/C(=C2\SC(=S)N(Cc3ccccc3)C2=O)Sc2ccccc21,-4,1%,-3,-3%,-2%
COc1ccc(OC)c(S(=O)(=O)N2CCC(C(=O)Nc3ccccc3)CC2)c1,4,-4%,-3,-7%,-5%
CCn1cc(S(=O)(=O)NCCc2ccccc2OC)cn1,22,9%,·,0%,0%
S=c1[nH]nc(Cc2cccs2)n1-c1ccccc1,-16,11µM*,·,5%,?
Cc1c(Cl)cccc1NC(=O)COC(=O)Cn1cnc2c1c(=O)n(C)c(=O)n2C,20,·,·,27%,·
CCCCNc1nc(C#N)nc(Nc2ccccc2)n1,·,·,0,·,-21%
Cc1ccc(C(=O)C2CCN(C(=S)NCCCOC(C)C)CC2)cc1,-15,-9%,0,-16%,10%
COC(=O)C1=C(C)C(c2ccc(OC)cc2)NC(=S)N1 (stereo not given),9,10µM*,-7,?,-3%
